Measurements: the supplement of paper PMC11732987, “Enantioselective OTUD7B fragment discovery through chemoproteomics screening and high-throughput optimisation” (Communications Chemistry, 2025)

Experiments:
Assay in all cases: log2 ratio of Biotin-Ahx-Ub-VS probe labelling (fragment/DMSO); higher = less target engagement (more negative = stronger competition), active = hit call of the paper (q ≤ 0.05, log2 ratio ≤ -1)
Conditions in all cases: compound concentration: 200 uM; treatment time: 3 h
[1] = target: T1, OTUD6B (UniProt Q8N6M0)
T1 sequence (whole entry): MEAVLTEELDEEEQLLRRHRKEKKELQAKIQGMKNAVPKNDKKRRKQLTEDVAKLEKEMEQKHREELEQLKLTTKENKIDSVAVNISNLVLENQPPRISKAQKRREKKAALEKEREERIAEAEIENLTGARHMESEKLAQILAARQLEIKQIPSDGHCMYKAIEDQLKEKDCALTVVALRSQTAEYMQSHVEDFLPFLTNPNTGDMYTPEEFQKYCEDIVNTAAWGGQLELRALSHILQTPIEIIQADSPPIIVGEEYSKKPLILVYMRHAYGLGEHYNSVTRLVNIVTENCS
Outline: (§1)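 Labelled DUBs from HEK293T lysate were NeutrAvidin-enriched, digested with LysC and trypsin, and run by diaPASEF LC-MS/MS. Before that, each 495 µg sample in Tris/CHAPS/IGEPAL buffer with protease inhibitors was treated in triplicate with fragment at 200 µM or vehicle for 3 h, then with Biotin-Ahx-Ub-VS at 0.5 µM final for 1 h. Values are average log2 ratios of fragment over vehicle by unpaired t-test, based on global-median-normalised Spectronaut label-free quantities from proteins with ≥2 unique peptides.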

[2] = target: T2, OTUD7B (UniProt Q6GQQ9)
T2 sequence (whole entry): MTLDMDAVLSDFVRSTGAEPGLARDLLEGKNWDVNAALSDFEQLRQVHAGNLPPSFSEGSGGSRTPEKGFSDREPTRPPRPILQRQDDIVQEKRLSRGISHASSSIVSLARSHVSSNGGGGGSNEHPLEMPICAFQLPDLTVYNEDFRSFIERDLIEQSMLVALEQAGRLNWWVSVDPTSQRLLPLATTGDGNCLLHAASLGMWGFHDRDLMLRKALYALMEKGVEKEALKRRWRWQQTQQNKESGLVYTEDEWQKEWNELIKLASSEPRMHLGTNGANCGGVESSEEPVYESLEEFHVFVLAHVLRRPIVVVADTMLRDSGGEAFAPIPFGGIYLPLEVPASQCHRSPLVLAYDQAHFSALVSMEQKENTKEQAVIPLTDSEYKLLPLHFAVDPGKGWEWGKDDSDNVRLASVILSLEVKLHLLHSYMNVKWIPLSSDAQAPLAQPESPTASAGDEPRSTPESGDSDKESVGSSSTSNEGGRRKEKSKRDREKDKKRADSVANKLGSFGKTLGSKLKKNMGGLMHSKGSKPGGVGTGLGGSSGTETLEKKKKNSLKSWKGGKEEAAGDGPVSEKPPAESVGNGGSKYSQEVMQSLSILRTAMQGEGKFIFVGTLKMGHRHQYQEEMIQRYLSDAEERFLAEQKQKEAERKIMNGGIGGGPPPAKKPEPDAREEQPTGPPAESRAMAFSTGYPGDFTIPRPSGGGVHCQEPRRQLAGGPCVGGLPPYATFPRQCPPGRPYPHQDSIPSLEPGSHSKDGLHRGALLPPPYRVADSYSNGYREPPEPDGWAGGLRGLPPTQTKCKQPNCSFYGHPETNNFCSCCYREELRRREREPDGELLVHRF
Outline: as §1

[3] = target: PRPF8 (UniProt Q6P2Q9)
Outline: as §1

[4] = target: T3, PSMD7 (UniProt P51665)
T3 sequence (whole entry): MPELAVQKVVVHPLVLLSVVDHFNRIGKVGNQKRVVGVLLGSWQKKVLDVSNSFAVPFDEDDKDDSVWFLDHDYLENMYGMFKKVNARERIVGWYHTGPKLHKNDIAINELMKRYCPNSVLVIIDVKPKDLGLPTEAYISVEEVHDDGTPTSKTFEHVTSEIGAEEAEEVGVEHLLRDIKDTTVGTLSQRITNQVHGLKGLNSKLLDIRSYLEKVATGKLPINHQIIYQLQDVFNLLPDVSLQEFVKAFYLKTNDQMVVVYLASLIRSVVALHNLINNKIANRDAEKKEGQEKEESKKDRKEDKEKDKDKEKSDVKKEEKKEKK
Outline: as §1

[5] = target: UCHL1 (UniProt P09936)
Outline: as §1

[6] = target: T4, UCHL3 (UniProt P15374)
T4 sequence (whole entry): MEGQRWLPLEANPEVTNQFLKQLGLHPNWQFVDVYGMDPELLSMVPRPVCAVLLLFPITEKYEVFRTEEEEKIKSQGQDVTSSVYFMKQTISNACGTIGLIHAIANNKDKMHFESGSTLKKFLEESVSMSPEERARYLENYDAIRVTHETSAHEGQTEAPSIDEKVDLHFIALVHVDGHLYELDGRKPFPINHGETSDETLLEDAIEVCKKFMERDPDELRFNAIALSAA
Outline: as §1

[7] = target: T5, UCHL5 (UniProt Q9Y5K5)
T5 sequence (whole entry): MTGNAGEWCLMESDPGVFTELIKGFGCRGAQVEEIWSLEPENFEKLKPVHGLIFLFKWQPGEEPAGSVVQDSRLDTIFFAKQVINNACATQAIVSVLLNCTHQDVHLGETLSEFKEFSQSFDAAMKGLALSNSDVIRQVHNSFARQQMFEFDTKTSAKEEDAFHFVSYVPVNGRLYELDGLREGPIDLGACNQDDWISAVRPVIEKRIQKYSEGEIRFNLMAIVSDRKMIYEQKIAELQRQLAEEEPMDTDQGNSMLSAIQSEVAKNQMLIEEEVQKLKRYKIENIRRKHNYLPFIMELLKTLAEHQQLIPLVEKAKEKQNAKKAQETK
Outline: as §1

[8] = target: USP10 (UniProt Q14694)
Outline: as §1

[9] = target: T6, USP15 (UniProt Q9Y4E8)
T6 sequence (whole entry): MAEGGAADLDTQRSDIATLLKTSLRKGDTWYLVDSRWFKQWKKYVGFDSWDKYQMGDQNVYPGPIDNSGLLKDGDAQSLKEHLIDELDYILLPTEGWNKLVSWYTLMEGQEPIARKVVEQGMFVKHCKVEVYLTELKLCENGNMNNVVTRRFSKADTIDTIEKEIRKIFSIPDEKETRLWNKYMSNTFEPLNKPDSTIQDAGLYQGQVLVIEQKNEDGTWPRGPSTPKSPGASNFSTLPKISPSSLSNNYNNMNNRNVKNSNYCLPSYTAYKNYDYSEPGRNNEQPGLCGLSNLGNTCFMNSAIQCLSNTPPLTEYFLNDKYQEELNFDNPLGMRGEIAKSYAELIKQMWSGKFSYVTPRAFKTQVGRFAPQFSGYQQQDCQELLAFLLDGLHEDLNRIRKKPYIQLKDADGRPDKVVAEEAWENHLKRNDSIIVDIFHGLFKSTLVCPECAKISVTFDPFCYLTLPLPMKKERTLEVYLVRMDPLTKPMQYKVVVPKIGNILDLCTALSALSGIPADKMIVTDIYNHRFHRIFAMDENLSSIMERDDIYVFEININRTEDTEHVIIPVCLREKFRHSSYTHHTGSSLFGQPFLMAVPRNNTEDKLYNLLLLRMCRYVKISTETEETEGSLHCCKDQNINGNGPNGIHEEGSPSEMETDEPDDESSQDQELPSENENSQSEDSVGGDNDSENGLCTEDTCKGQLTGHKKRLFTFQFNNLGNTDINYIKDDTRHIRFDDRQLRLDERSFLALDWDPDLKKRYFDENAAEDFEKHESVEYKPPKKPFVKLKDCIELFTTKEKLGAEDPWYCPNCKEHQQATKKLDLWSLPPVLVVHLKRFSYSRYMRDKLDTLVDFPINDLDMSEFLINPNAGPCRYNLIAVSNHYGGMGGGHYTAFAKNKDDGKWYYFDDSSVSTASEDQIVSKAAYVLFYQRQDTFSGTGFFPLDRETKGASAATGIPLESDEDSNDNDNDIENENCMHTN
Outline: as §1

Measured: log2 ratio of Biotin-Ahx-Ub-VS probe labelling

UCHL1, sequence (P09936 whole entry, looked up): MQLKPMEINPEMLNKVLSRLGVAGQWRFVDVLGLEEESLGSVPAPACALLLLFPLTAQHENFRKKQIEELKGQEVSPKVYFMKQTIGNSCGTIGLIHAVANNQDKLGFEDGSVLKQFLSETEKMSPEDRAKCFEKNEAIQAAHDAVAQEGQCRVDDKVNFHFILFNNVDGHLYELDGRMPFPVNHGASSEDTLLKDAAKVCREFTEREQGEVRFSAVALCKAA
USP10, sequence (Q14694 whole entry): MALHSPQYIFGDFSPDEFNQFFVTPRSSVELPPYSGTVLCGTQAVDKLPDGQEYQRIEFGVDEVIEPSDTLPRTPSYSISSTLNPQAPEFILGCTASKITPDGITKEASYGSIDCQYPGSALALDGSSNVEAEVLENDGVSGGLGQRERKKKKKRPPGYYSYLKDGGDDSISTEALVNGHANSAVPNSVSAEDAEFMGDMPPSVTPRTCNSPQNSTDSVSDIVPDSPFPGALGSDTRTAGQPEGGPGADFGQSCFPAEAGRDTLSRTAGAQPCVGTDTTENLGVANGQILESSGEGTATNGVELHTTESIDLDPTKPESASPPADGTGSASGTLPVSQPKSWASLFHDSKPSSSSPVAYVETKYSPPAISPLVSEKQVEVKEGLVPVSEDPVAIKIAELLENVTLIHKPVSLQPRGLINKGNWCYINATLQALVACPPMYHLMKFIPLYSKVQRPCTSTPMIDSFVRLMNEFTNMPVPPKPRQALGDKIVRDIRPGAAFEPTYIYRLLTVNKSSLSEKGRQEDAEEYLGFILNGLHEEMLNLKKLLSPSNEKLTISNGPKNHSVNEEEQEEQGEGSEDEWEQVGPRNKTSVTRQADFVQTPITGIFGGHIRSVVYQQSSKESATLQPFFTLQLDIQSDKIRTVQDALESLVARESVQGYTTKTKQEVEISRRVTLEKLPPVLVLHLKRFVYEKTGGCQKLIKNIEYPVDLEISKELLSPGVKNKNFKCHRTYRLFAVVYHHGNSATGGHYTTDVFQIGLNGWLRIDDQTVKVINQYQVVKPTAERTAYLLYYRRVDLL

O=C(CCl)N[C@H]1CCS(=O)(=O)c2ccccc21
active: [2] -1.71 | [5] -1.5
inactive: [1] -0.0586 | [3] 0.0359 | [4] -0.0772 | [6] 0.351 | [7] -0.0806 | [8] -0.109 | [9] -0.195
